# Measured values as given in PubChem BioAssay (Tox21).
# Where “and” joins values, the source holds several entries; their conditions need not be identical. Equal entries are not always repeated. Inconclusive results are not listed. Where a call stands in place of a potency, no number is given. Calls of active or inactive are those of the source. Unless noted, calls come from the whole dose curve; as a rule, active = well fitted curve in the direction sought with a large enough effect in the repeat runs; inconclusive = weak or mixed curves; inactive = no such curve, though single readings can be large; an effect the other way counts as inactive or inconclusive.
# Assays:
# [1] = biological target: Estrogen receptor (Homo sapiens) (UniProt P03372); assay: qHTS assay to identify small molecule antagonists of the estrogen receptor alpha (ER-alpha) signaling pathway using the BG1 cell line in the presence of 0.1 nM 17-beta-estradiol (AID 1259244); note: nearly all actives have a fitted effect of over 50% in size; note: potency is the fitted concentration of half-maximal effect
# Outline: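 Seeding of stripped-serum-adapted VM7Luc4E2 cells, 24 h attachment, compound transfer, then 0.1 nM final 17beta-estradiol; after 22 h incubation, ONE-Glo reagent and luminescence reading.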
# [2] = qHTS assay to identify small molecule HDAC inhibitors (AID 1259364); note: potency is the fitted concentration of half-maximal effect;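 note: wild-type HCT-116 cells with endogenous class I/II HDAC activity; nearly all actives have a fitted effect of over 45% in size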
# Outline: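 After a 2 hr compound incubation (37C, 5% CO2), HCT-116 cells seeded at 1,500/well the day before received HDAC-Glo reagent; signal read as luminescence after 30 min at room temperature.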
# [3] = qHTS assay to identify small molecule HDAC inhibitors - cell viability counter screen (AID 1259365); note: nearly all actives have a fitted effect of over 50% in size; note: potency is the fitted concentration of half-maximal effect
# Outline: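 HCT-116 (wild type), 1,500 cells/well, overnight 37C/5% CO2; compound in DMSO 2hr; CellTiter-Glo 30min RT; luminescence read.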
# [4] = qHTS assay to identify small molecule agonists of the sonic hedgehog signaling (Shh) pathway - cell viability counter screen (AID 1259366); note: nearly all actives have a fitted effect of over 50% in size; note: potency is the fitted concentration of half-maximal effect
# Outline: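 CellTiter-Fluor fluorescence read-out, 1 hr at 37C, added after 23hr compound exposure. Cells: 3T3 Gli1-Luc, an NIH/3T3 clone with stably integrated Gli1-Luc reporter, plated 4hr before compound.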
# [5] = qHTS assay to identify small molecule antagonists of the sonic hedgehog signaling (Shh) pathway - cell viability counter screen (AID 1259367); note: nearly all actives have a fitted effect of over 55% in size; note: potency is the fitted concentration of half-maximal effect
# Outline: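 Tox21 library chemicals were tested on a Gli1-Luc NIH/3T3 clone (2,000 cells/well) stimulated by conditioned medium; viability was quantified as fluorescence from CellTiter-Fluor reagent added at 23 hr.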
# [6] = qHTS assay to identify small molecule agonists of the sonic hedgehog signaling (Shh) pathway (AID 1259368; calls by dose curve;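 note: NIH/3T3-derived 3T3Gli1-Luc cells carrying a stable Gli1-driven firefly luciferase reporter; series mostly up to about 92 µM; nearly all actives have a fitted effect of over 15% in size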)
# Outline: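 Stable NIH/3T3 Gli1-Luc reporter clone; 24 hr cpd exposure after a 4 hr settling period; luminescence endpoint.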
# [7] = qHTS assay to identify small molecule antagonists of the sonic hedgehog signaling (Shh) pathway (AID 1259369; calls by dose curve; note: nearly all actives have a fitted effect of over 45% in size; note: potency is the fitted concentration of half-maximal effect)
# Outline: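 Gli1 transcriptional reporter (firefly Luc) in NIH/3T3 background, conditioned-medium activated. 24hr exposure, luminescence endpoint.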
# [8] = qHTS assay to identify small molecule agonists of the androgen receptor (AR) signaling pathway in the presence of an antagonist - cell viability counter screen (AID 1259379); note: nearly all actives have a fitted effect of over 25% in size; note: potency is the fitted concentration of half-maximal effect
# Outline: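 Counter screen for cell viability run in parallel with the AR agonist-mode luciferase assay. MDA-kb2 cells were co-treated with nilutamide (3.0uM final) and compounds, then incubated 16 hr at 37C, and CellTiter-Fluor fluorescence was measured.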
# [9] = qHTS assay to identify small molecule antagonists of the estrogen receptor beta (ER-beta) signaling pathway - cell viability counter screen (AID 1259382); note: nearly all actives have a fitted effect of over 55% in size; note: potency is the fitted concentration of half-maximal effect
# Outline: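 HEK293T ER-beta-UAS-bla, 2% charcoal-stripped FBS; compounds + 1nM E2 16 hr 37C; CellTiter-Glo luminescence, 30 min RT.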
# [10] = biological target: Estrogen receptor (Homo sapiens) (UniProt P03372); assay: qHTS assay to identify small molecule agonists of the estrogen receptor alpha (ER-alpha) signaling pathway in the presence of an antagonist (AID 1259383; calls by dose curve; note: top concentration of the series differs between compounds; nearly all actives have a fitted effect of over 15% in size)
# Outline: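 ER-alpha agonism measured under antagonist challenge: 10.0nM ICI-182,780 (final) plus compound, 15 concentrations, 22hr, VM7Luc4E2 ERE-luciferase cells. Read by luminescence.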
# [11] = qHTS assay to identify small molecule agonists of the estrogen receptor alpha (ER-alpha) signaling pathway in the presence of an antagonist - cell viability counter screen (AID 1259386);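 note: cells exposed to compounds for 22 h at 37 °C before the viability read; nearly all actives have a fitted effect of over 30% in size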; note: potency is the fitted concentration of half-maximal effect
# Outline: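 Steps: 5-day stripped-FBS culture; seed and incubate 24hr; add ICI-182,780 (10.0nM final); pin 15-point compound titration; incubate 22hr at 37C; add CellTiter-Fluor at 21hr; read fluorescence.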
# [12] = biological target: Estrogen receptor beta (Homo sapiens) (UniProt Q92731); assay: qHTS assay to identify small molecule agonists of the estrogen receptor beta (ER-beta) signaling pathway (AID 1259377; active = well fitted activation curve with a large enough effect in the signal ratio in the repeat runs, not every such curve was filed as active; the % refers to the signal ratio)
# Outline: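 Beta-lactamase reporter readout: fluorescence of LiveBLAzer B/G FRET substrate after 2 h at room temperature, following 16 h compound treatment of ER-beta-UAS-bla HEK293T cells at 37C in 2% charcoal-stripped FBS medium.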
# [13] = qHTS assay to identify small molecule agonists of the estrogen receptor beta (ER-beta) signaling pathway - cell viability counter screen (AID 1259380); note: nearly all actives have a fitted effect of over 30% in size; note: potency is the fitted concentration of half-maximal effect
# Outline: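 In this qHTS counter screen, HEK293T cells carrying an ER-beta/UAS beta-lactamase reporter, grown in 2% charcoal-stripped FBS, received compound for 16 hr; ATP-based CellTiter-Glo luminescence was then read after 30 min at room temperature.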
# [14] = qHTS assay to identify small molecule agonists or antagonists of the thyroid stimulating hormone receptor (TSHR) signaling pathway - wild type cell line counter screen (AID 1259384; calls by dose curve)
# Outline: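 Wild-type Hek293 cells, 800/well, 18 h at 37C, then compound with Ro20-1724 for 30 min RT. cAMP by HTRF (cAMP-d2/anti-cAMP cryptate), 1 h RT, fluorescence read. 15 concentrations, triplicates.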
# [15] = biological target: Thyrotropin receptor (Homo sapiens) (UniProt P16473); assay: qHTS assay to identify small molecule antagonists of the thyroid stimulating hormone receptor (TSHR) signaling pathway (AID 1259385; calls by dose curve; note: nearly all actives have a fitted effect of over 20% in size; note: potency is the fitted concentration of half-maximal effect)
# Outline: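 TSHR-HEK293 cells (800/well) plated 18 h, then compounds with Ro20-1724 and TSH at 1.5 ng/mL final, 30 min at room temperature. cAMP quantified by HTRF (cAMP-d2/anti-cAMP-cryptate, 1 h); 15 concentrations in triplicate.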
# [16] = biological target: Estrogen receptor beta (Homo sapiens) (UniProt Q92731); assay: qHTS assay to identify small molecule antagonists of the estrogen receptor beta (ER-beta) signaling pathway (AID 1259378; active = well fitted inhibition curve with a large enough effect in the signal ratio in the repeat runs, not every such curve was filed as active; the % refers to the signal ratio; note: potency is the fitted concentration of half-maximal effect)
# Outline: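 ER-beta-UAS-bla HEK293T cells in 2% charcoal-stripped FBS medium treated with compound plus 1nM final 17-beta-estradiol for 16 hr at 37C. Beta-lactamase reporter read by FRET substrate fluorescence after 2 hours at room temperature.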
# [17] = biological target: Progesterone receptor (Homo sapiens) (UniProt P06401); assay: qHTS assay to identify small molecule agonists of the progesterone receptor (PR) signaling pathway (AID 1346784; calls by dose curve; note: nearly all actives have a fitted effect of over 30% in size)
# Outline: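 HEK 293T PR-UAS-bla reporter cells, 2% charcoal-stripped FBS; 6 hr settle at 37C/5% CO2, compound (DMSO) 16 hr, LiveBLAzer B/G FRET substrate 2 hr RT, fluorescence intensity read.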
# [18] = qHTS assay to identify small molecule phospholipidosis (PLD) inducers (AID 1259344; active = well fitted curve in the direction sought with a large enough effect; an effect the other way counts as inactive or inconclusive)
# Outline: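 Image-based: LipidTOX Red pit count/intensity per well and per cell; HepG2, 24 h compound at 37 C, PFA fixation, Hoechst counterstain.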
# [19] = biological target: Androgen receptor (Homo sapiens) (UniProt P10275); assay: qHTS assay to identify small molecule agonists of the androgen receptor (AR) signaling pathway in the presence of an antagonist (AID 1259381; calls by dose curve; note: nearly all actives have a fitted effect of over 15% in size)
# Outline: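 AR antagonist background: nilutamide 3.0uM final. Cell line: MDA-kb2, MMTV-driven luciferase, responsive to both AR and GR. Exposure 16hr, 37C, no CO2; ONE-Glo luminescence.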
# Chain of Androgen receptor (Homo sapiens) (P10275 whole entry, looked up): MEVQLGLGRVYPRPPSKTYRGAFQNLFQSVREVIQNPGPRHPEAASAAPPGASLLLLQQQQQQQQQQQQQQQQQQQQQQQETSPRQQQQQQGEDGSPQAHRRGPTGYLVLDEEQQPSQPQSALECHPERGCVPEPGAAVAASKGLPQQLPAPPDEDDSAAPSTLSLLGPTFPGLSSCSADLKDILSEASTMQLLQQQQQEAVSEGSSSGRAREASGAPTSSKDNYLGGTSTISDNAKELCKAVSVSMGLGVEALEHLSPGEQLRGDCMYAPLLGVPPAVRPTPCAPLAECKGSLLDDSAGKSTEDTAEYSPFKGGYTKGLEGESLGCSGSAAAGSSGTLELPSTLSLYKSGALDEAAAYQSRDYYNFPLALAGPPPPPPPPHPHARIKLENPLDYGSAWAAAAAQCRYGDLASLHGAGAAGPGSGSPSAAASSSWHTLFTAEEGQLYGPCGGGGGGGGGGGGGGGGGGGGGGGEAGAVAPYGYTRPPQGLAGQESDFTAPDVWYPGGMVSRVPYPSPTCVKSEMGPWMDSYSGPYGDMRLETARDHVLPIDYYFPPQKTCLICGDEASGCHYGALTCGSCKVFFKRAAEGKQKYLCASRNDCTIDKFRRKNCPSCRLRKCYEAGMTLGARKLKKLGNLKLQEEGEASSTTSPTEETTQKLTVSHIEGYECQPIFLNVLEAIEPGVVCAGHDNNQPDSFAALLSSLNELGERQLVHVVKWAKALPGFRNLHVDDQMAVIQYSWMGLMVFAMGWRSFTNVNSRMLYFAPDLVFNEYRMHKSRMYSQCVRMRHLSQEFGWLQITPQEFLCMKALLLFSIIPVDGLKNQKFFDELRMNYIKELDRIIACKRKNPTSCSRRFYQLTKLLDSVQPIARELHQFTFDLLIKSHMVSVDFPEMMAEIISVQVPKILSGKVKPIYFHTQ
# Chain of Estrogen receptor beta (Homo sapiens) (Q92731 whole entry, looked up): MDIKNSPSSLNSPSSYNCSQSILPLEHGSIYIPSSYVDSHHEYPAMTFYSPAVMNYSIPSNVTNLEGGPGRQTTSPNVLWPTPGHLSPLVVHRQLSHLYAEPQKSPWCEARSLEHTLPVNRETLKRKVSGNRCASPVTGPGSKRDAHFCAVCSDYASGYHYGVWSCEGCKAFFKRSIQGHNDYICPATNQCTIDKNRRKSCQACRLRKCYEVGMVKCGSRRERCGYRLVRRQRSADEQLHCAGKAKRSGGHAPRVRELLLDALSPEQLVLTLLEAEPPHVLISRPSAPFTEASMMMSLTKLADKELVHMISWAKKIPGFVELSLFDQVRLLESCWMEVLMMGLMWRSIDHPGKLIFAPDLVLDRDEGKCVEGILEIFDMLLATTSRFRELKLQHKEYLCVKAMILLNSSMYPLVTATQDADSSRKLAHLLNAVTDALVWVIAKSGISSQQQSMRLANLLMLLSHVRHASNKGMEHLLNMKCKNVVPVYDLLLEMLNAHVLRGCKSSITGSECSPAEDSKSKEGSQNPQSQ
# Chain of Estrogen receptor (Homo sapiens) (P03372 whole entry, looked up): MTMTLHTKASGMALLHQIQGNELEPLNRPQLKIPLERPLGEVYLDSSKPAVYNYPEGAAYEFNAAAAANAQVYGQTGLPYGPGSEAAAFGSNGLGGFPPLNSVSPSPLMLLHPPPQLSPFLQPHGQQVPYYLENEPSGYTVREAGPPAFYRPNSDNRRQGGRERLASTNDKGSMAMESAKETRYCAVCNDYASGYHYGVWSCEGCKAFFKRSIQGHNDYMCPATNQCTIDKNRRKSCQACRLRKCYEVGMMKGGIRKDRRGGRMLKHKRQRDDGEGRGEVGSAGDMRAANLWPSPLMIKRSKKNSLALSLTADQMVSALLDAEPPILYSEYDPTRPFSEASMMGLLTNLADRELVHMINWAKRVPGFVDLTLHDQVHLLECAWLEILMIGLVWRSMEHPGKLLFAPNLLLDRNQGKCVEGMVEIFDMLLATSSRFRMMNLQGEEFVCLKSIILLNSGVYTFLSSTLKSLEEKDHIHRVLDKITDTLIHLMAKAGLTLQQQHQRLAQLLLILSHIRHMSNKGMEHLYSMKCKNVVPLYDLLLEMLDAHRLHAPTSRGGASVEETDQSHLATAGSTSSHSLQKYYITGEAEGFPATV
# Chain of Progesterone receptor (Homo sapiens) (P06401 whole entry, looked up): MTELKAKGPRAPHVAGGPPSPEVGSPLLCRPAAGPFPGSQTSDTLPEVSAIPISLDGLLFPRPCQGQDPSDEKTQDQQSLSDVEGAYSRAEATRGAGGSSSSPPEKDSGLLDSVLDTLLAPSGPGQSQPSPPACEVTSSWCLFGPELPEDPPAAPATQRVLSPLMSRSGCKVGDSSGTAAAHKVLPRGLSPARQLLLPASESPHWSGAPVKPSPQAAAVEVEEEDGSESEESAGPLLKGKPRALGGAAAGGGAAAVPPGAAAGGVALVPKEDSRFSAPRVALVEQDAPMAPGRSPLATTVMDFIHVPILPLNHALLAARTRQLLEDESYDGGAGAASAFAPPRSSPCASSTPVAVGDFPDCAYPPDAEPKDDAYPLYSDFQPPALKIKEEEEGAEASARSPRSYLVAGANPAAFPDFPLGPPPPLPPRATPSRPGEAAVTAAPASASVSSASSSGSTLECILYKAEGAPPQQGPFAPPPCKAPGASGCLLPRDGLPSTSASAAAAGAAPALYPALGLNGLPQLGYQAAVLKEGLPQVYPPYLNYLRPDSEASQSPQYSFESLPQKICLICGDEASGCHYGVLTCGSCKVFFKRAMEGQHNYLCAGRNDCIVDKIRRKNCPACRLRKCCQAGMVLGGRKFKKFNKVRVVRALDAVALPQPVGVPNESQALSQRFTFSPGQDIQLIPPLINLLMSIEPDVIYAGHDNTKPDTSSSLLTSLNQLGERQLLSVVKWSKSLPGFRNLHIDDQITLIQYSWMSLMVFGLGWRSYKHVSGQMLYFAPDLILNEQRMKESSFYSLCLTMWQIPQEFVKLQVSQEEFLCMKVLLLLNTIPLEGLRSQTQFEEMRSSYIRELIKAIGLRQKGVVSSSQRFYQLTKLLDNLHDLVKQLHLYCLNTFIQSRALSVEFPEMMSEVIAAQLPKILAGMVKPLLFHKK
# Chain of Thyrotropin receptor (Homo sapiens) (P16473 whole entry, looked up): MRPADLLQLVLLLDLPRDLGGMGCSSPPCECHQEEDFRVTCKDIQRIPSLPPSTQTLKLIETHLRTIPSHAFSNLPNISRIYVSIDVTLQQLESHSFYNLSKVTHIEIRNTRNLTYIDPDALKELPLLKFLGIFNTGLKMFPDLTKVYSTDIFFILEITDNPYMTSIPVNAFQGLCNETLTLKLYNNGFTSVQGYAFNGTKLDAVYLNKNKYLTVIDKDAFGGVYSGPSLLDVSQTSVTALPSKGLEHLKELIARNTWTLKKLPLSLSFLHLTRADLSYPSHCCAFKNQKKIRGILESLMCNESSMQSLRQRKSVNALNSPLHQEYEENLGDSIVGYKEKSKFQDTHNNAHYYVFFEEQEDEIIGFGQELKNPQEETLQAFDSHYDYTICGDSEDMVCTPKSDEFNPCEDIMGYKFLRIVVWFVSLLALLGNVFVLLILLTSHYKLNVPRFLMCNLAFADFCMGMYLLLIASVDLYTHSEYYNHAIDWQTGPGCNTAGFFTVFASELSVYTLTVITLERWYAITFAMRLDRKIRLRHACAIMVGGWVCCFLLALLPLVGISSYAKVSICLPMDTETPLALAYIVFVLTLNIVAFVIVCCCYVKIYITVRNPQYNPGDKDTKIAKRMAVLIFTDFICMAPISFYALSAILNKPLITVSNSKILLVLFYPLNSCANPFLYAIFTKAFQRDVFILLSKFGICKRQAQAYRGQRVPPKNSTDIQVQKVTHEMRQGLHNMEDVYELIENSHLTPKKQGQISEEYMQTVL
Compound,Potency [1],Potency [2],Potency [3],Potency [4],Potency [5],Potency [6],Potency [7],Potency [8],Potency [9],Potency [10],Potency [11],Potency [12],Potency [13],outcome [14],Potency [15],Potency [16],Potency [17],outcome [18],Potency [19]
COC(=O)Cc1ccccc1,inactive,inactive,inactive,inactive,inactive,inactive,inactive,inactive,inactive,inactive,inactive,,,,,,,,
CCOC(=O)c1cn2nc(OP(=S)(OCC)OCC)cc2nc1C,inactive,inactive,inactive,inactive,inactive,inactive,,inactive,,inactive,inactive,inactive,inactive,inactive,,,,,
O=[N+]([O-])/C=C/c1ccccc1,,inactive,,5.54 µM (active) and 10.9 µM (active),,inactive,,44 µM (active) and 68.6 µM (active),inactive,,inactive,,,inactive,27.8 µM (active) and 21.7 µM (active),,,,
O=C(CCl)CCl,inactive,inactive,,,inactive,inactive,19.3 µM (active),63.4 µM (active) and 48.6 µM (active),inactive,inactive,inactive,inactive,,inactive,inactive,inactive,inactive,,
[Cl-].[Cl-].[Hg+2],,54.2 µM (active) and 34.4 µM (active),68.2 µM (active),682 nM (active) and 2.17 µM (active),964 nM (active) and 1.93 µM (active),inactive,34.2 nM (active) and 243 nM (active),inactive,4.31 µM (active) and 4.86 µM (active),,54.2 µM (active) and 27.3 µM (active),,,,,,,inactive,
O=C(NCNC(=O)NC1C(=O)NC(=O)N1CO)NC1C(=O)NC(=O)N1CO (stereo not drawn),,inactive,inactive,inactive,inactive,inactive,inactive,inactive,inactive,,inactive,inactive,,inactive,inactive,inactive,inactive,inactive,inactive
CC(=O)NNc1ccccc1,,inactive,inactive,inactive,inactive,inactive,inactive,inactive,,,inactive,inactive,,inactive,,,inactive,,inactive
C#CC(O)(C=CCl)CC (stereo not drawn),inactive,inactive,inactive,,inactive,inactive,inactive,inactive,inactive,inactive,inactive,,inactive,,inactive,,inactive,,inactive
CCCCCCCCn1sccc1=O,30.7 µM (active),inactive,inactive,4.34 µM (active) and 3.21 µM (active),4.34 µM (active),inactive,1.37 µM (active) and 1.02 µM (active),61.3 µM (active) and 57.1 µM (active),,inactive,,inactive,30.7 µM (active) and 28.6 µM (active),inactive,61.3 µM (active) and 71.9 µM (active),27.4 µM (active) and 32.1 µM (active),inactive,,
C[N+](C)(C)CCOC(=O)C(O)(c1ccccc1)c1ccccc1,,inactive,inactive,inactive,inactive,inactive,inactive,inactive,inactive,,inactive,inactive,inactive,,,inactive,inactive,inactive,
NNCCO,inactive,inactive,inactive,inactive,inactive,inactive,inactive,inactive,,inactive,inactive,,inactive,inactive,inactive,inactive,inactive,,
O=C(Cc1ccccc1)OCCc1ccccc1,inactive,inactive,inactive,inactive,,inactive,inactive,inactive,inactive,inactive,inactive,inactive,inactive,inactive,inactive,inactive,inactive,,
ClCc1ccccc1Cl,,inactive,,inactive,inactive,inactive,inactive,inactive,inactive,,inactive,inactive,inactive,inactive,inactive,inactive,,,inactive
O=C(N[C@H]1CN2CCC1CC2)c1ccc2c(c1)OCCO2,,inactive,inactive,,inactive,inactive,inactive,inactive,inactive,,,inactive,inactive,inactive,inactive,inactive,,,inactive
O=C(O)C(O)C(O)C(=O)O (stereo not drawn),inactive,inactive,inactive,inactive,inactive,inactive,inactive,inactive,inactive,inactive,inactive,,,,,,inactive,,
CCC(C)(C)c1ccc(O)c(C(C)(C)CC)c1,inactive,inactive,,inactive,inactive,inactive,inactive,,,inactive,inactive,,21.4 µM (active) and 24.3 µM (active),inactive,inactive,,,,
O=C1c2ccccc2C(=O)N1SC(Cl)(Cl)Cl,15.1 µM (active) and 21.7 µM (active),inactive,,12 µM (active) and 9.69 µM (active),9.55 µM (active) and 17.2 µM (active),inactive,1.07 µM (active) and 1.93 µM (active),26.9 µM (active) and 27.3 µM (active),inactive,inactive,inactive,inactive,,inactive,inactive,,inactive,,
C[Si](Cn1cncn1)(c1ccc(F)cc1)c1ccc(F)cc1,,inactive,inactive,inactive,inactive,inactive,8.92 µM (active),inactive,,,inactive,inactive,inactive,inactive,inactive,,inactive,,
CCOP(=S)(OCC)Oc1ccc(S(C)=O)cc1 (stereo not drawn),inactive,inactive,,inactive,inactive,inactive,inactive,inactive,inactive,inactive,inactive,inactive,,inactive,inactive,inactive,,,
